# Data taken from PubChem BioAssay AID1347051 (National Center for Advancing Translational Sciences (NCATS), 2019).
# About 980 (70%) of roughly 1,400 compounds were called active. Not shown: some 16% with an inconclusive outcome. So high a share suggests a set chosen from earlier hits. These entries were drawn from the full list. Values without a mark were called inactive. The call rests on the fitted dose curve.
# Experiment: Natriuretic polypeptide receptor (hNpr1) antagonism - Counterscreen GloSensor control cell line; further: nearly all actives have a fitted effect of over 70% in size
# Settings: HEK293 GloSensor cGMP, SNP-stimulated, luminescence; series mostly up to 57.6 µM; activity change, negative = inhibition: at the top concentration
# Procedure: cGMP production was measured using a circular permutated firefly luciferase (FLuc) enzyme functionally linked to the cGMP binding domain of human phosphodiesterase 5 (GloSensor technology pGS-40F, (Fan, F. et al. 2008). The cGMP-sensor was expressed in human embryonic kidney 293 (HEK-293) cells and FLuc activity was measured after stimulation with the NO-donor sodium nitroprusside (SNP). SNP activates the endogenously expressed soluble guanylyl cyclase (GC) producing cGMP which then binds to the GloSensor resulting in FLuc activation, the enzymatic activity of which can be measured as bioluminescence with addition of luciferin substrate. F. Fan, B. F. Binkowski, B. L. Butler, P. F. Stecha, M. K. Lewis, K. V. Wood, Novel genetically encoded biosensors using firefly luciferase. ACS Chem Biol 3, 346-351 (2008).
# PROTOCOL TABLE (as described by Inglese J, Shamu CE and Guy RK. 2007) SEQUENCE No. (e.g., 1, 2, 3, etc.); PARAMETER (e.g., Cells, Incubation, Reagent, etc.); VALUE and DESCRIPTION. 1. Cells. Seed 1500 HEK293 cGMP-sensor cells per well in 4uL into Greiner 1536-well white/solid bottom high base, TC plates. 2. Incubation. Incubate plated cells at 37C in 5% CO2, 95% RH overnight. 3. Reagent. Add 1uL per well GloSensor reagent from Promega (2% final concentration) or CO2 independent media vehicle control to respective columns of Greiner 1536-well plates. 4. Incubation. Incubate plated cells at room temperature for 2 h, protect from light. 5. Compounds. Library compounds and DMSO vehicle control added at 23nL per well, transferred by Pin Tool. 6. Incubation. Incubate plated cells for 30 min. at room temperature, protect from light. 7. Detector. GloSensor baseline pre-read luminescence measured using CCD-based camera (Viewlux). 8. Compound. Add 1uL of sodium nitroprusside (SNP) to 50 uM final concentration to stimulate soluble guanylyl cyclase (GC) or CO2 independent media as vehicle control. 9. Incubation. Incubate treated cells at room temperature for 20 min., protect from light. 10. Detector. GloSensor post-SNP luminescence measured using CCD-based camera (Viewlux). NOTES (numbers refer to Sequence numbers above; values are from representative experiments) 1. HEK293 cells expressing GIP/pGS-40F were grown to 85-95% confluence (48-72 h) in T175 culture flasks (CO2 independent media supplemented with 10% FBS, 1% Pen/Strep antibiotics, and 1 ug/mL puromycin). Trypsinize and harvest cells from T175 culture flasks and filter through 40 um cell strainer. Cells counted with Invitrogen Countess (30,000,000 - 50,000,000 cells/flask). Cells diluted to a final concentration of 375 cells/uL in CO2 independent media and a Millipore multidrop used to dispense 1500 cells per well (4uL/well) into 13 1536-well Greiner White/Solid bottom, high base tissue-culture treated (TC) plates and one Aurora 1536-well Black/Clear bottom, low base, TC plate (for visual inspection of cell health throughout the duration of the assay). 2. Cells incubated for 24 h. at 37C in 95% RH incubator with metal lid having gas-exchange holes. 3. Prepare GloSensor Reagent (Promega): Reconstitute GloSensor luciferase substrate by adding 8.2mL Hepes buffer to 250mg substrate, mix well, protect from light and stored at -80C. Prepare a fresh 12% GloSensor solution in CO2 independent supplemented plating media (see above). Mix well and store at ambient temperature, protected from light. 1uL 12% GloSensor Luciferase Reagent added (2% final concentration) to respective columns of 13 x 1536-well Greiner plate with BioRaptr, 1uL CO2 independent plating media added to respective columns as vehicle control with BioRaptr. 4. Cells incubated for 2 h. at ambient temperature, protected from light with metal lid having gas-exchange holes. 5. 23nL of library compounds or DMSO vehicle control transferred to 13 Greiner white/solid bottom high base, TC plates in 11 interplate 1:3 titrations (see Yasgar, A. et al. 2008) with Pintool. 6. […]
# On the % scale 0 is the no-effect control and ±100 the full control effect; potency means the concentration at half of the fitted maximal effect.
Compound,Potency,"activity change, negative = inhibition [%]"
CCC(CC)c1cc([C@H]2CN3CC[C@H]2C[C@@H]3CNC(=O)NCc2ccccc2)nc(-c2ccncc2)n1,–,-5.58
COc1cc2c(cc1Oc1cccc(N(C)C)c1)NC(=O)C21CCN(CCC(C)C)CC1,31.4 µM (active),–
CCC(CC)c1cc([C@H]2CN3CC[C@H]2C[C@@H]3CNS(=O)(=O)c2ccccc2C#N)nc(-c2ccncc2)n1,–,-6.91
COc1cc2c(cc1Oc1cccc(N(C)C)c1)NC(=O)C21CCN(c2cnccn2)CC1,21.7 µM (active),–
COc1cc2c(cc1OCc1ccncc1)NC(=O)C21CCN(c2ncc(F)cn2)CC1,44.4 µM (active),–
CCC(CC)c1cc([C@H]2CN3CC[C@H]2C[C@@H]3CNS(=O)(=O)Cc2ccccc2)nc(-c2ccncc2)n1,–,2.91
COc1cc2c(cc1Oc1cccc(N(C)C)c1)NC(=O)C21CCN(Cc2ccccn2)CC1,19.3 µM (active),–
